Data from PubChem BioAssay (Tox21).
Inconclusive results are not listed. Activity calls are given as the source filed them. Unless noted, the call rests on the fitted dose curve; in most records, active means well fitted curve in the direction sought with a large enough effect in the repeat runs; inconclusive means weak or mixed curves; inactive means no such curve, though single readings can be large; an effect the other way counts as inactive or inconclusive.

Key:
[1] = qHTS assay to identify aromatase inhibitors - cell viability counter screen (AID 743084);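 further: cells stimulated with testosterone during compound exposure; nearly all actives have a fitted effect of over 55% in size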
[2] = biological target: Aryl hydrocarbon receptor (Homo sapiens) (UniProt P35869); assay: qHTS assay to identify small molecule that activate the aryl hydrocarbon receptor (AhR) signaling pathway (AID 743085);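 further: HG2L7.5c1 human HepG2 liver cells with stably integrated DRE-driven firefly reporter; series mostly up to about 70 µM; nearly all actives have a fitted effect of over 15% in size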
In short: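 HepG2 cells (HG2L7.5c1) stably carrying a firefly luciferase reporter driven by 20 dioxin responsive elements were exposed to compound for 24 h at 37C after a 5 h settling period; luminescence rise (ONE-Glo) indicated activation.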

[3] = qHTS assay to identify small molecule that activate the aryl hydrocarbon receptor (AhR) signaling pathway - cell viability counter screen (AID 743086);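 further: HepG2 liver cells carrying the AhR DRE luciferase reporter; series mostly up to about 70 µM; nearly all actives have a fitted effect of over 45% in size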
In short: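 Cytotoxicity counter screen: CellTiter-Fluor signal (30 min, 37 C) in 4000 HepG2 cells/well carrying the DRE-luciferase reporter, following 24 h compound exposure at 37 C.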

[4] = biological target: Peroxisome proliferator-activated receptor gamma (Homo sapiens) (UniProt P37231); assay: qHTS assay to identify small molecule agonists of the peroxisome proliferator-activated receptor gamma (PPARg) signaling pathway (AID 743094; active means well fitted activation curve with a large enough effect in the signal ratio in the repeat runs, not every such curve was filed as active; the % refers to the signal ratio)
In short: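 Cell-based bla reporter, HEK293H background, PPARg-driven UAS. Pre-incubation 5 h, 37C, 5% CO2. Compound 17 h, 37C. Substrate 1 h RT; fluorescence.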

[5] = biological target: Peroxisome proliferator-activated receptor gamma (Homo sapiens) (UniProt P37231); assay: qHTS assay to identify small molecule antagonists of the peroxisome proliferator-activated receptor gamma (PPARg) signaling pathway (AID 743191; calls by dose curve; further: series mostly up to about 63 µM; nearly all actives have a fitted effect of over 30% in size)
In short: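 Beta-lactamase reporter under UAS control in HEK293H PPARg-bla cells; compound treatment 17 h at 37C. Read-out: fluorescence intensity after 1 h room-temperature incubation with LiveBLAzer B/G FRET substrate.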

[6] = qHTS assay to identify small molecule antagonists of the peroxisome proliferator-activated receptor gamma (PPARg) signaling pathway - cell viability counter screen (AID 743194); further: nearly all actives have a fitted effect of over 55% in size
In short: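 Viability was measured as CellTiter-Glo luminescence in GeneBLAzer PPARg UAS-bla HEK293H cells. These cells had been exposed 17 h at 37 C to compounds together with rosiglitazone at 50 nM final, with the beta-lactamase readout taken in the same wells.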

[7] = qHTS assay for small molecule agonists of the antioxidant response element (ARE) signaling pathway (AID 743202; active means well fitted activation curve with a large enough effect in the signal ratio in the repeat runs, not every such curve was filed as active; the % refers to the signal ratio)
In short: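 After 16 hours of compound treatment at 37 C, HepG2 cells with a stably integrated ARE-driven beta-lactamase reporter were loaded 2 hours at room temperature with LiveBLAzer B/G FRET substrate and fluorescence intensity measured.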

[8] = qHTS assay for small molecule activators of the heat shock response signaling pathway - cell viability counter screen (AID 743209); further: nearly all actives have a fitted effect of over 50% in size
In short: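 Same-well multiplex: after 2.5 h room-temperature incubation with LiveBLAzer B/G substrate and fluorescence reading, CellTiter-Glo reagent was added to HSE-bla HeLa cells that had received compound for 5 h at 37 C; luminescence read after 30 min.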

[9] = qHTS assay to identify small molecule agonists of the peroxisome proliferator-activated receptor delta (PPARd) signaling pathway - cell viability counter screen (AID 743211); further: nearly all actives have a fitted effect of over 55% in size
In short: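 PPARd-bla HEK293H cells (UAS-beta-lactamase reporter) were treated with compounds for 17 h at 37 C. Viability was then read in the same wells by CellTiter-Glo luminescence after 30 min at room temperature.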

[10] = biological target: Peroxisome proliferator-activated receptor delta (Homo sapiens) (UniProt Q03181); assay: qHTS assay to identify small molecule agonists of the peroxisome proliferator-activated receptor delta (PPARd) signaling pathway (AID 743212; calls by dose curve)
In short: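 Beta-lactamase reporter readout: a ratiometric FRET signal from the LiveBLAzer substrate after 2 h at room temperature. Compound exposure at 37 °C in PPARδ-bla HEK293H cells driven by an upstream activator sequence.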

[11] = qHTS assay to identify small molecule antagonists of the peroxisome proliferator-activated receptor delta (PPARd) signaling pathway - cell viability counter screen (AID 743213); further: nearly all actives have a fitted effect of over 50% in size
In short: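 Agonist-stimulated (L165041, 300 nM final) HEK293H PPARd UAS-bla cells are exposed to compounds for 17 h at 37 C, and ATP-based luminescence (CellTiter-Glo) from the same wells reports cytotoxicity.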

[12] = biological target: Peroxisome proliferator-activated receptor delta (Homo sapiens) (UniProt Q03181); assay: qHTS assay to identify small molecule antagonists of the peroxisome proliferator-activated receptor delta (PPARd) signaling pathway (AID 743215; active means well fitted inhibition curve with a large enough effect in the signal ratio in the repeat runs, not every such curve was filed as active; the % refers to the signal ratio; further: series mostly up to about 62 µM)
In short: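 Fluorescence from cleaved LiveBLAzer B/G FRET substrate (2 h, room temperature) reports PPARd-driven beta-lactamase in HEK293H UAS-bla cells. Cells had been treated 17 h at 37 C with compound plus 300 nM final L165041.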

[13] = qHTS assay to identify small molecule agonists of the farnesoid-X-receptor (FXR) signaling pathway - cell viability counter screen (AID 743218); further: nearly all actives have a fitted effect of over 45% in size
In short: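 Readout: CellTiter-Glo luminescence, 30 min RT, multiplexed after the FXR-bla FRET reading. HEK 293T FXR-UAS-bla cells received compound 5 h post-plating and were incubated 16 h at 37 C.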

[14] = qHTS assay to identify small molecule antagonists of the farnesoid-X-receptor (FXR) signaling pathway - cell viability counter screen (AID 743221; active means well fitted cell-killing curve with a large enough effect in the repeat runs, not every such curve was filed as active; further: nearly all actives have a fitted effect of over 50% in size)
In short: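 FXR-UAS-bla HEK 293T cells were treated with test compounds plus chenodeoxycholic acid (50 uM final) for 16 h at 37 C. Cell viability in the same wells was then read as CellTiter-Glo luminescence after 30 min at room temperature.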

[15] = biological target: Vitamin D3 receptor (Homo sapiens) (UniProt P11473); assay: qHTS assay to identify small molecule agonists of the vitamin D receptor (VDR) signaling pathway (AID 743222; calls by dose curve)
In short: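 Following 4 h attachment at 37C, VDR-bla cells (2,000 per well) received DMSO-dissolved compounds or controls. After 16 h incubation, LiveBLAzer B/G FRET substrate was added and fluorescence read 2 h later at room temperature.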

[16] = qHTS assay for small molecule agonists of the antioxidant response element (ARE) signaling pathway - cell viability counter screen (AID 743203; calls by dose curve; further: nearly all actives have a fitted effect of over 55% in size)
In short: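 Measured in the same wells as the beta-lactamase ARE reporter, this read-out is CellTiter-Glo luminescence from HepG2 ARE-bla cells given compounds for 16 hrs.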

[17] = qHTS assay for small molecule activators of the heat shock response signaling pathway (AID 743210; active means well fitted activation curve with a large enough effect in the signal ratio in the repeat runs, with a control signal flat, not every such curve was filed as active; the % refers to the signal ratio; further: series mostly up to about 63 µM)
In short: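 Compound exposure lasted 5 h at 37 C in HeLa cells carrying a heat-shock-element-driven beta-lactamase reporter. Read-out: fluorescence intensity after 2.5 h room-temperature loading with LiveBLAzer B/G FRET substrate.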

[18] = biological target: Vitamin D3 receptor (Homo sapiens) (UniProt P11473); assay: qHTS assay to identify small molecule antagonists of the vitamin D receptor (VDR) signaling pathway (AID 743223; active means well fitted inhibition curve with a large enough effect in the signal ratio in the repeat runs, not every such curve was filed as active; the % refers to the signal ratio)
In short: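 VDR-bla cells were plated, incubated 4 h at 37C, then given compound and 1alpha,25-dihydroxyvitamin D3 (3 nM final). After 16 h at 37C, LiveBLAzer B/G FRET substrate was added for 2 h at room temperature and fluorescence read.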

[19] = biological target: Bile acid receptor (Homo sapiens) (UniProt Q96RI1); assay: qHTS assay to identify small molecule agonists of the farnesoid-X-receptor (FXR) signaling pathway (AID 743220; active means well fitted activation curve with a large enough effect in the signal ratio in the repeat runs, not every such curve was filed as active; the % refers to the signal ratio)
In short: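 FXR-UAS-bla HEK 293T cells carrying a UAS-driven beta-lactamase reporter were plated for 5 h at 37C/5% CO2, then exposed to DMSO-dissolved Tox21 10K compounds for 16 h at 37C. A LiveBLAzer B/G FRET substrate was loaded for 2 h at room temperature before fluorescence reading.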

[20] = biological target: Bile acid receptor (Homo sapiens) (UniProt Q96RI1); assay: qHTS assay to identify small molecule antagonists of the farnesoid-X-receptor (FXR) signaling pathway (AID 743217; active means well fitted inhibition curve with a large enough effect in the signal ratio in the repeat runs, not every such curve was filed as active; the % refers to the signal ratio)
In short: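 FRET fluorescence after 2 h room-temperature LiveBLAzer loading gives the readout. Prior step: FXR-bla HEK 293T cells, seeded and incubated 5 h, received test compounds plus 50 uM final CDCA for 16 h at 37 °C.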
On the % scale 0 is the no-effect control and ±100 the full control effect.

Peroxisome proliferator-activated receptor gamma (Homo sapiens), sequence (P37231 whole entry, looked up): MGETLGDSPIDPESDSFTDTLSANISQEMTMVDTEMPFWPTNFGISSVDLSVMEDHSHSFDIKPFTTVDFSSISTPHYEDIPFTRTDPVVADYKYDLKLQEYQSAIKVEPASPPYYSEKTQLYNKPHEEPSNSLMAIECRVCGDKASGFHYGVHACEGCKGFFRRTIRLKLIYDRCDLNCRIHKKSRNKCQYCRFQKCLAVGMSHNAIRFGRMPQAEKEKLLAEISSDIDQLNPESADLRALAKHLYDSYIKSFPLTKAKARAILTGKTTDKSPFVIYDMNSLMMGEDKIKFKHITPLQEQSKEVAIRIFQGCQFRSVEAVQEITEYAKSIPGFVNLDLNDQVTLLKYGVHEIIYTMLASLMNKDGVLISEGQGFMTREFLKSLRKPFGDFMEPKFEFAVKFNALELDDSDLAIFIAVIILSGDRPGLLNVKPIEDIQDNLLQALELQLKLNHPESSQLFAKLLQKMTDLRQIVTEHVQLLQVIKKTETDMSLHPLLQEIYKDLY
Bile acid receptor (Homo sapiens), sequence (Q96RI1 whole entry, looked up): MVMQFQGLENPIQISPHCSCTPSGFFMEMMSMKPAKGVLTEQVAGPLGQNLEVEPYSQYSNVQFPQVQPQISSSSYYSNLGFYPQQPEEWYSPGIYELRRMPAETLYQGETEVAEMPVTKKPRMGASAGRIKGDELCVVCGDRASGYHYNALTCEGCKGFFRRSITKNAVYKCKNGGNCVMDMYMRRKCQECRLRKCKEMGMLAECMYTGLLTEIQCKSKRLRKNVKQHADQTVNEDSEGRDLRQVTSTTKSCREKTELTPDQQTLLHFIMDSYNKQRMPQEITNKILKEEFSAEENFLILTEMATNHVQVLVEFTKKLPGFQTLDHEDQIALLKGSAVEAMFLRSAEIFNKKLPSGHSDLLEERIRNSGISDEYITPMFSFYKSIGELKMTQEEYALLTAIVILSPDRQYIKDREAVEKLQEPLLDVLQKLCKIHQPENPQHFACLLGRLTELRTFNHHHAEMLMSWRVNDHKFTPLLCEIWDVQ
Aryl hydrocarbon receptor (Homo sapiens), sequence (P35869 whole entry, looked up): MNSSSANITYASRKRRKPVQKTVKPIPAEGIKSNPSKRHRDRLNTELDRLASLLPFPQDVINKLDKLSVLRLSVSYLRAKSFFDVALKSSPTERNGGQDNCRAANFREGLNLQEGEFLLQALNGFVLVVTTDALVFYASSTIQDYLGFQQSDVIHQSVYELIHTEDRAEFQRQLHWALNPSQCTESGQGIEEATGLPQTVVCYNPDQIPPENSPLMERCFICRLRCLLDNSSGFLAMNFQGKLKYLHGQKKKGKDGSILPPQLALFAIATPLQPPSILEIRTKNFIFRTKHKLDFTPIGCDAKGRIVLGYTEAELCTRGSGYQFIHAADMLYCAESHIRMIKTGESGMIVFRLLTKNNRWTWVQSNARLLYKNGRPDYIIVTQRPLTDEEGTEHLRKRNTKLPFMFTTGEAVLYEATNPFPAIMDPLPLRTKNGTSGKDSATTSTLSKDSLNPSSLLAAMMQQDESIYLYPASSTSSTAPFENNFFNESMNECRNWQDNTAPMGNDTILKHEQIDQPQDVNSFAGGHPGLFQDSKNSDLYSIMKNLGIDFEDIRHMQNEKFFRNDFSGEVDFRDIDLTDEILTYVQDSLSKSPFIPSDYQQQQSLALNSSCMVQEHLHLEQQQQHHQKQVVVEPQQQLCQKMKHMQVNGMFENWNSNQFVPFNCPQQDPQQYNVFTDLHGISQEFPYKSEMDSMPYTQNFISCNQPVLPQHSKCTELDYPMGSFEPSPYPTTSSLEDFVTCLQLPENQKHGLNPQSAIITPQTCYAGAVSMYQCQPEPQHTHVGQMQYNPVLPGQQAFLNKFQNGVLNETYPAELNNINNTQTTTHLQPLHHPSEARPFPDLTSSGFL
Peroxisome proliferator-activated receptor delta (Homo sapiens), sequence (Q03181 whole entry, looked up): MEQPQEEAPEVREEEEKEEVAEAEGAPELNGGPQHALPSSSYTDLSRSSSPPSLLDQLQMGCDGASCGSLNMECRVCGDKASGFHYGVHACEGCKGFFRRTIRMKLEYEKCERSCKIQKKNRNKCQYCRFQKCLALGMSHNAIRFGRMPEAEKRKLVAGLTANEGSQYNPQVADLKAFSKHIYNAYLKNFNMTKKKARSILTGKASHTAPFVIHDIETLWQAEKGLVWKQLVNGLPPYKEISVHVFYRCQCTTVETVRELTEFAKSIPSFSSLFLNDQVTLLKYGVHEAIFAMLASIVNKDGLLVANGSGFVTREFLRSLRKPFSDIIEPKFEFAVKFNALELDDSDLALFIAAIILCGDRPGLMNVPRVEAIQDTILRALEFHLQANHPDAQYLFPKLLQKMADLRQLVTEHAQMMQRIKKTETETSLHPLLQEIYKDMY
Vitamin D3 receptor (Homo sapiens), sequence (P11473 whole entry, looked up): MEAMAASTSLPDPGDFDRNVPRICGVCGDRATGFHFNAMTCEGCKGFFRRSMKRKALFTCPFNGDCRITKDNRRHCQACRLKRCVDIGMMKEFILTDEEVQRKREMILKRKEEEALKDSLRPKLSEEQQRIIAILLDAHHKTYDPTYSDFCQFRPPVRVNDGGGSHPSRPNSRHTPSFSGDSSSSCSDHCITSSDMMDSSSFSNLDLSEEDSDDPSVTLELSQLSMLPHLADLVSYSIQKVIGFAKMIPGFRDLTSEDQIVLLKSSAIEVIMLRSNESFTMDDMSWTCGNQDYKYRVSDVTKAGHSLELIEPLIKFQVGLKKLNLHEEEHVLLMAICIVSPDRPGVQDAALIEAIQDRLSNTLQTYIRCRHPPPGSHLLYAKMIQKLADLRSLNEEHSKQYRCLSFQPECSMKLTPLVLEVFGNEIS

ON(Cc1ccccc1)Cc1ccccc1
inactive: Potency [1] | Potency [2] | Potency [3] | Potency [4] | Potency [5] | Potency [6] | Potency [7] | Potency [8] | Potency [9] | Potency [10] | Potency [11] | Potency [12] | Potency [13] | Potency [14] | outcome [15]

CCCCCCCCCCCCCCCCBr
inactive: Potency [1] | Potency [2] | Potency [3] | Potency [4] | Potency [5] | Potency [7] | Potency [16] | Potency [8] | Potency [17] | Potency [9] | Potency [10] | Potency [11] | Potency [12] | Potency [13] | Potency [14] | outcome [15] | outcome [18]

CC(COc1ccc(C(C)(C)C)cc1)OS(=O)OCCCl (stereo unspecified)
inactive: Potency [1] | Potency [2] | Potency [3] | Potency [4] | Potency [5] | Potency [6] | Potency [16] | Potency [8] | Potency [17] | Potency [9] | Potency [10] | Potency [11] | Potency [12] | Potency [13] | Potency [19] | Potency [14] | outcome [18]

COC(OC)(C(=O)c1ccccc1)c1ccccc1
inactive: Potency [1] | Potency [2] | Potency [3] | Potency [4] | Potency [5] | Potency [6] | Potency [7] | Potency [16] | Potency [8] | Potency [17] | Potency [9] | Potency [10] | Potency [11] | Potency [13] | Potency [14] | outcome [15] | outcome [18]

CCC(C)=O
inactive: Potency [1] | Potency [2] | Potency [3] | Potency [4] | Potency [5] | Potency [6] | Potency [7] | Potency [16] | Potency [8] | Potency [17] | Potency [10] | Potency [11] | Potency [12] | Potency [13] | Potency [14] | outcome [18]

c1cnc2c(n1)CCCC2
inactive: Potency [1] | Potency [2] | Potency [3] | Potency [4] | Potency [5] | Potency [6] | Potency [7] | Potency [16] | Potency [8] | Potency [17] | Potency [9] | Potency [10] | Potency [11] | Potency [13] | Potency [14] | outcome [15] | outcome [18]

C=CCCCCCCCCCCCCCCCC
inactive: activity change, negative = cytotoxicity [1] 17.8% [at 8.47 µM] | activation [2] -0.177% [at 8.47 µM] | viability change, negative = cytotoxic [3] -2.48% [at 8.47 µM] | activation [4] -3.71% [at 7.08 µM] | ratio activity, negative = inhibition [5] 1.33% [at 5.95 µM] | activity change, negative = cytotoxicity [6] 1.33% [at 5.95 µM] | viability change, negative = cytotoxic [16] -4.17% [at 8.36 µM] | activity change, negative = cytotoxicity [8] 11.1% [at 5.95 µM] | activation [17] -2.33% [at 5.95 µM] | activity change, negative = cytotoxicity [9] -1.2% [at 5.95 µM] | activation [10] -3.43% [at 5.95 µM] | viability change, negative = cytotoxic [11] 13.3% [at 6.26 µM] | ratio activity, negative = inhibition [12] -0.434% [at 6.26 µM] | activity change, negative = inhibition [20] -5.71% [at 5.95 µM] | activation [19] -1.74% [at 5.95 µM] | activation [15] -0.178% [at 6.01 µM] | activity change, negative = inhibition [18] 7.35% [at 6.95 µM]
